# Out of some 5,500 compounds screened, about 2,000 (36%) were called active. Roughly 18% stayed inconclusive and do not appear here. This is one part of the list. Unmarked numbers belong to inactive results. No stated cut-off is given here; in the data, active means normalized growth mostly below about 0.91 (no sharp cut-off); inconclusive means no clear call, values can overlap the other calls; inactive means mostly above about 0.92.
# Experiment: chemical genetic growth profiling, strain panel (AID 1159580);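 further: tested at 20 µM; growth read once vehicle control cultures reached saturation at 30 °C; 1 = growth at the plate median or of vehicle wells; lower values mean less growth of the strain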
# Details: growth OD
compound,measurement,setting,value
CC(=O)O[C@H]1CC[C@@]2(C)C(C[C@@H](OC(C)=O)[C@]3(C)C2CC[C@@]2(C)[C@H](c4ccoc4)OC(=O)[C@H]4O[C@]423)C1(C)C (stereo partly drawn),normalized growth,"S. cerevisiae deletion strains, locus YJL187C, strain SWE1, hits give low values",1
same,normalized growth,"S. cerevisiae deletion strains, locus YJR066W, strain TOR1, hits give low values",0.997
same,normalized growth,"S. cerevisiae deletion strains, locus YKL009W, strain mrt4, hits give low values",1.47 [resistant] (active)
same,normalized growth,"S. cerevisiae deletion strains, locus YKL068W, hits give low values",1
same,normalized growth,"S. cerevisiae deletion strains, locus YKL085W, strain MDH1 (second series), hits give low values",1.04
same,normalized growth,"S. cerevisiae deletion strains, locus YKL085W, strain MDH1, hits give low values",1.04
same,normalized growth,"S. cerevisiae deletion strains, locus YKL160W, strain elf1, hits give low values",1.02
same,normalized growth,"S. cerevisiae deletion strains, locus YKL190W, strain CNB1, hits give low values",1
same,normalized growth,"S. cerevisiae deletion strains, locus YKR001C, strain vps1, hits give low values",1
same,normalized growth,"S. cerevisiae deletion strains, locus YKR026C, strain gcn3, hits give low values",0.971
same,normalized growth,"S. cerevisiae deletion strains, locus YKR091W, strain srl3, hits give low values",0.991
same,normalized growth,"S. cerevisiae deletion strains, locus YLL001W, strain dnm1, hits give low values",0.988
same,normalized growth,"S. cerevisiae deletion strains, locus YLL026W, hits give low values",0.995
same,normalized growth,"S. cerevisiae deletion strains, locus YLL041C, strain sdh2, hits give low values",0.987
same,normalized growth,"S. cerevisiae deletion strains, locus YLR027C, strain aat2, hits give low values",1
same,normalized growth,"S. cerevisiae deletion strains, locus YLR039C, strain RIC1, hits give low values",1.01
same,normalized growth,"S. cerevisiae deletion strains, locus YLR058C, strain SHM2, hits give low values",1.01
same,normalized growth,"S. cerevisiae deletion strains, locus YLR102C, strain apc9, hits give low values",1.02
same,normalized growth,"S. cerevisiae deletion strains, locus YLR113W, strain HOG1, hits give low values",0.991
same,normalized growth,"S. cerevisiae deletion strains, locus YLR221C, strain rsa3, hits give low values",1.01
same,normalized growth,"S. cerevisiae deletion strains, locus YLR258W, strain gsy2, hits give low values",0.994
same,normalized growth,"S. cerevisiae deletion strains, locus YLR262C, strain YPT6 (second series), hits give low values",1.05
same,normalized growth,"S. cerevisiae deletion strains, locus YLR262C, strain YPT6, hits give low values",1.1
same,normalized growth,"S. cerevisiae deletion strains, locus YLR268W, strain sec22, hits give low values",0.999
same,normalized growth,"S. cerevisiae deletion strains, locus YLR320W, strain mms22, hits give low values",1.01
same,normalized growth,"S. cerevisiae deletion strains, locus YLR330W, strain CHS5, hits give low values",1.01
same,normalized growth,"S. cerevisiae deletion strains, locus YLR342W, strain FKS1, hits give low values",0.994
same,normalized growth,"S. cerevisiae deletion strains, locus YLR357W, strain rsc2, hits give low values",0.951
same,normalized growth,"S. cerevisiae deletion strains, locus YLR370C, strain arc18, hits give low values",0.996
same,normalized growth,"S. cerevisiae deletion strains, locus YLR371W, strain rom2, hits give low values",1.01
same,normalized growth,"S. cerevisiae deletion strains, locus YLR384C, strain iki3, hits give low values",1
same,normalized growth,"S. cerevisiae deletion strains, locus YLR418C, strain cdc73, hits give low values",1.06
same,normalized growth,"S. cerevisiae deletion strains, locus YML016C, strain PPZ1, hits give low values",1.02
same,normalized growth,"S. cerevisiae deletion strains, locus YML032C, strain rad52, hits give low values",1.01
same,normalized growth,"S. cerevisiae deletion strains, locus YML120C, strain ndi1, hits give low values",0.989
same,normalized growth,"S. cerevisiae deletion strains, locus YML124C, strain tub3, hits give low values",1.01
same,normalized growth,"S. cerevisiae deletion strains, locus YMR058W, strain fet3, hits give low values",1
same,normalized growth,"S. cerevisiae deletion strains, locus YMR078C, strain ctf18, hits give low values",1.02
same,normalized growth,"S. cerevisiae deletion strains, locus YMR125W, strain sto1, hits give low values",0.99
same,normalized growth,"S. cerevisiae deletion strains, locus YMR129W, hits give low values",0.996
same,normalized growth,"S. cerevisiae deletion strains, locus YMR205C, strain PFK2, hits give low values",0.968
same,normalized growth,"S. cerevisiae deletion strains, locus YMR223W, strain ubp8, hits give low values",1.03
same,normalized growth,"S. cerevisiae deletion strains, locus YMR231W, strain pep5, hits give low values",0.994
same,normalized growth,"S. cerevisiae deletion strains, locus YMR263W, strain SAP30, hits give low values",1.02
same,normalized growth,"S. cerevisiae deletion strains, locus YMR307W, strain GAS1, hits give low values",0.994
same,normalized growth,"S. cerevisiae deletion strains, locus YNL067W, strain RPL9B, hits give low values",1.05
same,normalized growth,"S. cerevisiae deletion strains, locus YNL071W, strain lat1, hits give low values",1
same,normalized growth,"S. cerevisiae deletion strains, locus YNL183C, strain NPR1, hits give low values",1
same,normalized growth,"S. cerevisiae deletion strains, locus YNL209W, strain ssb2, hits give low values",1
same,normalized growth,"S. cerevisiae deletion strains, locus YNL233W, strain BNI4, hits give low values",1.05
same,normalized growth,"S. cerevisiae deletion strains, locus YNL248C, strain rpa49, hits give low values",1.01
same,normalized growth,"S. cerevisiae deletion strains, locus YNL250W, strain rad50, hits give low values",1.05
same,normalized growth,"S. cerevisiae deletion strains, locus YNL271C, strain bni1, hits give low values",1.02
same,normalized growth,"S. cerevisiae deletion strains, locus YNL298W, strain CLA4, hits give low values",1.01
same,normalized growth,"S. cerevisiae deletion strains, locus YNL307C, strain MCK1, hits give low values",1.02
same,normalized growth,"S. cerevisiae deletion strains, locus YNL322C, strain KRE1 (second series), hits give low values",0.997
same,normalized growth,"S. cerevisiae deletion strains, locus YNR049C, strain mso1, hits give low values",0.985
same,normalized growth,"S. cerevisiae deletion strains, locus YNR052C, strain pop2, hits give low values",1.03
same,normalized growth,"S. cerevisiae deletion strains, locus YOL006C, strain TOP1, hits give low values",1.04
same,normalized growth,"S. cerevisiae deletion strains, locus YOL012C, strain htz1",0.707
same,normalized growth,"S. cerevisiae deletion strains, locus YOL147C, strain pex11, hits give low values",1.01
same,normalized growth,"S. cerevisiae deletion strains, locus YOR001W, strain rrp6, hits give low values",1.02
same,normalized growth,"S. cerevisiae deletion strains, locus YOR061W, strain CKA2, hits give low values",1
same,normalized growth,"S. cerevisiae deletion strains, locus YOR069W, strain VPS5, hits give low values",1.01
same,normalized growth,"S. cerevisiae deletion strains, locus YOR070C, strain gyp1, hits give low values",0.997
same,normalized growth,"S. cerevisiae deletion strains, locus YOR080W, strain dia2, hits give low values",0.996
same,normalized growth,"S. cerevisiae deletion strains, locus YOR083W, strain WHI5, hits give low values",1.03
same,normalized growth,"S. cerevisiae deletion strains, locus YOR106W, strain vam3, hits give low values",1.03
same,normalized growth,"S. cerevisiae deletion strains, locus YOR136W, strain idh2, hits give low values",1.02
same,normalized growth,"S. cerevisiae deletion strains, locus YOR144C, strain elg1, hits give low values",1.01
same,normalized growth,"S. cerevisiae deletion strains, locus YOR184W, strain ser1, hits give low values",1
same,normalized growth,"S. cerevisiae deletion strains, locus YOR231W, strain MKK1, hits give low values",1.02
same,normalized growth,"S. cerevisiae deletion strains, locus YOR265W, strain rbl2, hits give low values",1
same,normalized growth,"S. cerevisiae deletion strains, locus YOR270C, strain vph1, hits give low values",1.01
same,normalized growth,"S. cerevisiae deletion strains, locus YOR290C, strain snf2, hits give low values",0.942
same,normalized growth,"S. cerevisiae deletion strains, locus YOR316C, strain cot1, hits give low values",1.01
same,normalized growth,"S. cerevisiae deletion strains, locus YPL051W, strain arl3, hits give low values",1.03
same,normalized growth,"S. cerevisiae deletion strains, locus YPL078C, strain atp4, hits give low values",1.02
same,normalized growth,"S. cerevisiae deletion strains, locus YPL106C, strain sse1, hits give low values",0.981
same,normalized growth,"S. cerevisiae deletion strains, locus YPL240C, strain hsp82, hits give low values",1
same,normalized growth,"S. cerevisiae deletion strains, locus YPL241C, strain CIN2, hits give low values",1
same,normalized growth,"S. cerevisiae deletion strains, locus YPL256C, strain CLN2, hits give low values",1.05
same,normalized growth,"S. cerevisiae deletion strains, locus YPR119W, strain clb2, hits give low values",1.01
same,normalized growth,"S. cerevisiae deletion strains, locus YPR141C, strain kar3, hits give low values",1.02
same,normalized growth,"S. cerevisiae deletion strains, locus YPR163C, strain tif3, hits give low values",1.02
same,normalized growth,"S. cerevisiae deletion strains, locus YPR167C, strain met16, hits give low values",1.01
same,normalized growth,"S. cerevisiae deletion strains, strain wtn01, hits give low values",1.02
same,normalized growth,"S. cerevisiae strains, strain wild type, hits give low values",1.02

# — PubChem BioAssay AID1159580 (chemical genetic matrix, 2015)
